FMDV inh: High Throughput Screening for Foot and Mouth Disease Virus Antivirals; actives 1.2% (n = 410,000); AID 1159524, 2015; FMDV antiviral cell-based qHTS; Potency, µM (titrated, usually from 57.9 µM), for the others: top-dose activity change, negative = inhibition, hits mostly inhibitors; calls by dose curve; tested in HEK293T cells; note: read-out not given here; potency is the fitted concentration of half-maximal effect; nearly all actives have a fitted effect of over 45% in size
Giardia FBPA inh: qHTS Assay for Inhibitors of Fructose-1,6-bisphosphate Aldolase from Giardia Lamblia; A8B2U2; purified Giardia FBPA; Potency, µM (doses to about 59.6 µM), inactives show at the top dose activity, negative = inhibition, most hits filed as inhibitors; actives 0.71% (n = 290,000); AID 2451, 2010; note: potency is the fitted concentration of half-maximal effect; nearly all actives have a fitted effect of over 55% in size
Target sequence (A8B2U2 whole entry, looked up): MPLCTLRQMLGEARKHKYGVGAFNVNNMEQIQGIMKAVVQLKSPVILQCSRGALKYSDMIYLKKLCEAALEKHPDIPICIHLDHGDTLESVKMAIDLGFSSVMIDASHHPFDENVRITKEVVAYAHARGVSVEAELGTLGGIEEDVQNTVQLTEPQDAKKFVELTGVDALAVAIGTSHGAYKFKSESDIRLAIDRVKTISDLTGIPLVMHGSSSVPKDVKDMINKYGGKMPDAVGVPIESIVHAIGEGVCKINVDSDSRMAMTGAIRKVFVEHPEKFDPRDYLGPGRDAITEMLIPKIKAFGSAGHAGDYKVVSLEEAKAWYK
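Giardia FBPA (40 nM reagent) was preincubated 10 min at RT with compound (up to 57.5 uM final), then substrate plus GAPDH/TPI/NAD/arsenate coupling system with diaphorase/resazurin was added; resorufin fluorescence (525/598 nm) was read after 20 min.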
RE007 growth inh: qHTS Assay for Inhibitors of the HIV-1 protein Vpr. S. pombe RE007 Vpr strain, BacTiter-Glo ATP luminescence, 24 h. Potency, µM (highest dose often 92.2 µM), inactives show at the top dose activity change, negative = less growth, most hits filed as inhibitors. actives 0.21% (n = 360,000). AID 651644, 2012; active = well fitted falling curve with a large enough effect; inconclusive = small, poorly fitted or top-dose-only effect; inactive = no such curve, though single readings can be large or run the other way; note: potency is the fitted concentration of half-maximal effect; nearly all actives have a fitted effect of over 50% in size
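Fission yeast RE007 carrying one integrated HIV-1 vpr copy, seeded at OD 0.01 in PMG+AL medium with 23 nL pinned compound. Grown 24 h at 30 degrees; viability read by BacTiter-Glo luminescence after 5 min.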
HCMV antiviral: qHTS Assay for inhibitors of the human cytomegalovirus (HCMV) | activity change, negative = inhibition, % at 57.5 µM | AID 1259415, 2018 | HFF cells, HCMV-luciferase reporter, 72 h; active compounds read low | actives 4.5% (n = 410,000); in the data active = activity change below about -60%; inconclusive = no clear call, values can overlap the other calls; inactive = above about -39%
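Luciferase read-out from HCMV-luciferase-infected HFFs (MOI 1 PFU/cell) 72 h post infection at 37C; compounds added after 16 h cell attachment; activity normalized between buffer-only basal and Salinomycin (10uM) inhibitor controls.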
Sm TGR block: qHTS Assay for the Inhibitors of Schistosoma Mansoni Peroxiredoxins; AID 485364, 2010; purified TGR, DTNB reduction, TNB absorbance 405 nm; Potency, µM (top dose mostly 114 µM), inactives show top-dose activity change, negative = inhibition, hits mostly inhibitors; actives 3% (n = 360,000); Schistosoma mansoni thioredoxin glutathione reductase (TGR), Q962Y6; note: potency is the fitted concentration of half-maximal effect; nearly all actives have a fitted effect of over 60% in size
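First, TGR (20 nM dispensed) and NADPH were mixed with compound. Second, a 15 min room-temperature incubation followed. Third, further NADPH and then DTNB were added to start the reaction. Finally, TNB absorbance was monitored kinetically.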
Tb PYK inh: qHTS of Trypanosoma Brucei Inhibitors; TbPYK enzyme, Kinase-Glo Plus ATP luminescence, 45 min; Potency, µM (top dose mostly 76.8 µM), without a hit: at the highest dose activity, negative = inhibition, usual class: inhibitors; actives 0.12% (n = 410,000); AID 624173, 2012; note: potency is the fitted concentration of half-maximal effect; nearly all actives have a fitted effect of over 50% in size
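Luminescent Kinase-Glo Plus end-point after 45 min room-temperature reaction of T. brucei pyruvate kinase started with 130 uM ADP (final). Buffer TEA 50 mM pH 7.2 with KCl, MgCl2, BSA, Tween-20; titration-based qHTS with fitted concentration-effect curves.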
An asterisk follows results filed as active; ? = inconclusive; nt = no result shown; [ ] = dose if it differs, or a comment. In the library only some 7.7% were active in any assay of this set; here they are far more common. Unless noted, calls come from the whole dose curve; as a rule, active = well fitted curve in the direction sought with a large enough effect; inconclusive = small, poorly fitted or top-dose-only effect, or another doubt; inactive = no such curve, though single readings can be large; an effect the other way counts as inactive or inconclusive. % is set by controls: 0 for no effect and ±100 for the full control effect.

SMILES	FMDV inh	Giardia FBPA inh	RE007 growth inh	HCMV antiviral	Sm TGR block	Tb PYK inh
COc1ccc(N(C)S(=O)(=O)c2cccc(C(=O)NC3CCCCCC3)c2)cc1	?	-6%	3%	-7	-6%	-2%
COCCNC(=O)c1cc2oc3ccccc3c2n1C	0%	-4%	-18%	42	3%	-3%
Nc1nc(-c2ccccn2)nc(N)c1Cc1ccccc1F	7%	0%	-23%	-102*	0%	-4%
CCN(CC)CCN1C(=O)C(=O)/C(=C(/O)c2ccc(OC)cc2)C1c1ccco1 (centres undefined)	26%	-7%	-10%	4	40µM*	-1%
CCOC(=O)c1c(C)oc2nc(C)nc(NCC3CCN(Cc4ccc(Cl)cc4)CC3)c12	-13%	nt	nt	-8	1%	0%
COc1ccccc1-c1cc(C(F)(F)F)nc(S(C)(=O)=O)n1	32µM*	2%	2%	-104*	28µM*	-4%
COc1ccc(CNC(=O)c2cc3c(=O)n(Cc4ccc(OC)cc4)ccc3nc2C)cc1	0%	nt	nt	-75*	-3%	2%
C=C(C)CN1CCN(S(=O)(=O)c2ccc(C)c(N(C)S(=O)(=O)c3ccc(C)cc3)c2C)CC1	-26%	2%	-5%	-73*	-5%	21%
CCn1c(-c2ccccc2F)nc2cc(C(=O)N3CCCC(CO)C3)cc(NC(C)=O)c21 (centres undefined)	5%	nt	nt	nt	nt	nt
CCOC(=O)CNC(=O)N1CCc2cc(S(=O)(=O)N3CCC(C)CC3)ccc21	0%	nt	nt	55	1%	-3%
CCC(C)(C)n1nnnc1C(c1ccc(N(C)C)cc1)N1CCN(C2CCCCC2)CC1 (centres undefined)	?	-3%	-1%	-1	22µM*	-19%
Cc1ccc(NC(=O)c2ccccc2O)cc1	-25%	-8%	32µM*	73	-12%	-7%
Nc1nnnn1CC(=O)N/N=C/c1cccs1	24%	0%	6%	3	-3%	-1%
COc1ccc(-c2csc3ncnc(Sc4nnnn4C)c23)cc1	?	nt	nt	-92*	nt	3%
CC(C)(C)c1ccc(-c2noc(CCC(=O)NCc3ccco3)n2)cc1	-8%	-1%	-7%	-81*	-8%	-2%
CC(C)Cn1c(CN2CCN(c3cccc(Cl)c3)CC2)nc2c1c(=O)[nH]c(=O)n2C	0%	nt	nt	?	-4%	5%
COc1ccc(NC(=O)C2Cc3c(-c4ccccc4Oc4ccccc4)ccnc3O2)cn1 (centres undefined)	-25%	nt	11%	-29	nt	-5%
COc1ccc(-c2noc(CCCC(=O)NCc3ccco3)n2)cc1OC	-5%	1%	-10%	44	40µM*	0%
CC(=O)c1ccc(F)c(-c2cc(C)cc3c2OC(CNC(=O)C(C)n2nc(C)cc2C)C3)c1 (centres undefined)	-16%	nt	nt	nt	nt	nt
COc1ccc(C(C)N(C)Cc2nc(N3CCN(C(=O)c4ccco4)CC3)c3ccccc3n2)cc1 (centres undefined)	7%	nt	nt	nt	nt	nt
Cc1cccc(C)c1N/C=C/c1onc(C)c1[N+](=O)[O-]	0%	-11%	94%	-15	89µM*	1%
CNC(=O)[C@H]1O[C@@H](n2cnc3c(NCc4ccc(N)cc4)ncnc32)[C@H](O)[C@H]1O	nt	-1%	nt	nt	nt	nt
CCCCCCN1C=CC(=C2C(=O)c3ccccc3C2=O)C=C1	-74%	-13%	-14%	-66*	0%	-2%
c1ccc(Nc2c3c(nc4ccccc24)CCC3)cc1	?	-1%	-5%	?	-6%	4%
CCNc1ncc2nc(-c3cccs3)c(=O)n(Cc3cccc(OC)c3)c2n1	-1%	-2%	nt	nt	nt	nt
CC(C)(C)C(=O)N1CCN(c2ccc(NC(=O)c3ccc([N+](=O)[O-])o3)cc2)CC1	-8%	-5%	-11%	-99*	-26%	0%

Bioassay records deposited in PubChem by National Center for Advancing Translational Sciences (NCATS).
